MCL1-BIM inh = inhibitors of MCL1 binding to BIM-BH3, primary screen, biochemical, fluorescence polarization | GST-MCL1 / FITC-Bim-BH3 fluorescence polarization | inhibition, % at 10.9 µM | AID 2057, 2009 | hit rate 0.68% among 320,000;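 active = inhibition above the mean inhibition of all tested compounds plus 3 SD, set per campaign, cut at about 40% in these data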;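 also: higher means more loss of mP so more displacement of Bim peptide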
BCLXL inh = inhibitors of human Bcl-xL, primary screen, biochemical, fluorescence polarization, HTS; Bcl-2-like protein 1 (Homo sapiens), Q07817; GST-Bcl-xL / FITC-Bim BH3 peptide fluorescence polarization; inhibition, % at 10.9 µM; hit rate 0.7% among 320,000; AID 2129, 2009;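 active = inhibition above the mean of all tested compounds plus 3 SD, cutoff set per campaign, cut at about 30% in these data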;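 also: inhibitors lower millipolarization by displacing the labeled peptide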
GLD-1 TGE inh = GLD-1/TGE RNA complex disruptors, primary screen, biochemical, fluorescence polarization | purified GLD-1 + fluorescein TGE RNA | inhibition, % at 5.96 µM | hit rate 0.44% among 320,000;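 active = percent inhibition above a per-plate cutoff, the plate mean of test compounds plus 3 SD, cut at about 30% in these data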
Target sequence (Q17339 whole entry, looked up): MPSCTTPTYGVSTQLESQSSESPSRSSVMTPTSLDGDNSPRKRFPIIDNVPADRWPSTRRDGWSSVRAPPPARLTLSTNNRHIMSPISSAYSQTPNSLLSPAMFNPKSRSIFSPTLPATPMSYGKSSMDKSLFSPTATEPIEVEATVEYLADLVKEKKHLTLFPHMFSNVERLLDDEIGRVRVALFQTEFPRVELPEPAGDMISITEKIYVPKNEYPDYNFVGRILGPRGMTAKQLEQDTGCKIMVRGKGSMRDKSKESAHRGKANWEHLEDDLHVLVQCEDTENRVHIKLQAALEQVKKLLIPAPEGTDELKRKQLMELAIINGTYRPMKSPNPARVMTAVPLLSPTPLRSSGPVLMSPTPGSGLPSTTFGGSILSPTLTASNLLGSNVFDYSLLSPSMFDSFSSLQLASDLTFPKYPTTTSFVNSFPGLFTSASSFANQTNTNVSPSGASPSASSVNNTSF
Yeast superoxide = reduction of superoxide in aged yeast, primary screen, HTS; S. cerevisiae aged cells, superoxide DHE fluorescence; stronger effect = lower value; superoxide response (% of plate mean), % at 10 µM; hit rate 0.18% among 330,000;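 active = superoxide response under a set limit, about three screen SD below normal, cut at about 65% in these data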;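 also: yeast aged for seven days with compound at 30 °C before DHE staining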
LANA-H2A inh = blockers of LANA interaction with H2A/H2B – biochemical, FP readout, HTS, primary screen; Protein LANA1 (Human herpesvirus 8 type P (isolate GK18)), Q9QR71; cell-free LANA-H2A/H2B peptide, fluorescence polarization; hit rate 0.6% among 320,000; inhibition, % (no concentration beside the values); AID 2629, 2010; in the data active = inhibition mostly above about 10%, no sharp cut-off; inactive = mostly below about 6.7%
MEX-5 binding = MEX-5 zinc finger RNA-binding disruptors – biochemical, C. elegans, fluorescence polarization, MLPCN library, primary screen. MEX-5/FITC-TCR2 RNA binding; stronger effect = lower value. activity score (negative = inhibition of binding), % at 10 µM. AID 1832, 2009. hit rate 0.38% among 300,000;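 active = inhibition past about -25% in most replicates, and total fluorescence under double the plate's negative control median, limit read from the data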
Hits are given with their value; i = inactive; ? = inconclusive; nt = not tested or not shown; + = active, no number. Rows were chosen to be rich in hits. Some 1.9% of all compounds tested hit in one or more screens of this group.

SMILES	MCL1-BIM inh	BCLXL inh	GLD-1 TGE inh	Yeast superoxide	LANA-H2A inh	MEX-5 binding
O=C(CNC(=O)c1ccccc1F)NCc1ccccn1	nt	nt	i	i	i	nt
Oc1ccc(/C=N/Nc2ncnc3nc[nH]c23)cc1	i	i	i	i	i	-29
COc1ccc2ccccc2c1-c1csc(N)n1	i	i	i	i	i	i
CC1=NN(C(N)=S)C(=O)C1N=Nc1cccc(C(=O)O)c1 (stereo unspecified)	nt	nt	nt	i	i	-30
CCCOc1ccc(S(=O)(=O)N2CCCC2)cc1[N+](=O)[O-]	i	i	i	i	i	i
CC1Cc2ccccc2N1C(=O)C1CC(=O)N(c2ccccc2)C1 (stereo unspecified)	i	i	i	i	i	i
CC(C)n1cc(CN2CCC(Oc3ccc(C(=O)N4CCCC4)cc3)CC2)cn1	i	i	i	i	49	i
Cn1ncc2c(NNC(=O)c3ccccc3Cl)ncnc21	i	i	i	i	i	i
CCN(CC)C(=O)c1cccc(NC(=O)C2=COCCO2)c1	i	i	i	i	18	nt
CCCCCCN1C=CC=C/C1=C/C=C(C#N)C#N	i	i	i	i	10.3	?
COC/C=C/C1=CC2=CC(=O)C(C)(OC(=O)c3ccco3)C(=O)C2=CO1 (stereo unspecified)	60	i	31	nt	i	nt
CC(C)(C)c1ccc(C(=O)NNC(=S)NCc2ccco2)cc1	i	i	i	i	i	i
O=C(CSc1nnc(-c2ccncc2)n1-c1ccccc1Cl)Nc1ccc(C(=O)O)cc1	i	i	i	i	47.7	i
Cc1ccc([N+](=O)[O-])cc1S(=O)(=O)Nc1ccc(C(=O)N2CCN(C(=O)c3ccco3)CC2)cc1	i	i	i	i	16.5	nt
c1ccc2c(c1)Oc1ccccc1S2	i	i	i	i	42	nt
Cc1ncc(CO)c(/C=N/NC(=O)c2cc(O)c(O)c(O)c2)c1O	nt	nt	nt	nt	nt	-39
O=C(CN1C(=O)C(=O)N(C2CCCC2)C1=O)Nc1ccc(OC(F)F)cc1	i	i	i	i	i	nt
N#C/C(=C/c1ccco1)c1nc2ccccc2s1	i	33	i	i	i	i
COc1ccc(-c2ccc(/C=N/N3C(=O)C4C5C=CC(C6CC56)C4C3=O)o2)c([N+](=O)[O-])c1 (stereo unspecified)	i	31	i	i	nt	i
CC(=O)Nc1ccc(NC(=O)COc2cccc3c2OC(C)(C)C3)cc1	i	i	i	i	i	i
CC1CCN(C(=O)c2ncn(Cc3ccccc3)c2C(=O)N2CCC(C)CC2)CC1	nt	nt	i	i	i	nt
CCOc1ccc(C(=O)CCN2CCCCC2)cc1	i	i	i	i	i	i
COc1cc2c3nnc(-c4ccccc4)c-3cn(Cc3ccc(F)cc3)c2cc1OC	i	i	i	i	i	-34
N#CC(C(=O)NCCc1ccccc1)c1nc2ccccc2nc1N1CCCCC1 (stereo unspecified)	i	i	i	i	i	?
CC(C)(CNc1ccc(S(=O)(=O)C(F)(F)F)cc1[N+](=O)[O-])N1CCOCC1	i	i	i	i	27	i
SMILES	MCL1-BIM inh	BCLXL inh	GLD-1 TGE inh	Yeast superoxide	LANA-H2A inh	MEX-5 binding
COC(=O)[C@]1(C)N[C@H](CN(C)C(=O)NC(C)C)[C@@H]2C(=O)N(C)C(=O)[C@@H]21	nt	nt	i	i	i	nt
CC(NC(=O)CCC(=O)N1CCCCCC1)c1ccccc1 (stereo unspecified)	i	i	i	i	14	i
CC(=O)c1cccc(Nc2c([N+](=O)[O-])c(=O)oc3ccccc23)c1	i	i	i	i	i	i
CC(C)c1nc(SCC(=O)NC2CCCC2)c2c(=O)n(C)c(=O)n(C)c2n1	i	i	i	i	i	i
O=C(CCc1c[nH]c2ccccc12)N1CCCCCCC1	i	i	i	i	59.9	i
CC(C)(O)C(=O)NNC(=S)NCc1ccco1	i	i	i	i	i	-32
CCN(CC)C(=O)c1[nH]cnc1C(=O)Nc1ccc(C)cc1	i	i	i	i	i	nt

Source: PubChem (several laboratories)
